KB-3-1 tox: qHTS assay for MDR1-selective chemotherapeutics: Primary screen using the parental adenocarcinoma cell KB-3-1 | AID 1347075, 2019 | KB-3-1 viability, CellTiter-Glo ATP luminescence, 72 h | 400,000 compounds, 1.4% hits | Potency, µM (doses to about 46.1 µM), actives largely listed as cytotoxic; note: nearly all actives have a fitted effect of over 60% in size
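Cells are dispensed, compounds pinned in, plates held at 37 °C for 72 h, then CellTiter-Glo is added and luminescence read after 10 minutes. Cell line: parental KB-3-1 in phenol-red-free DMEM, 10% FBS.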
HT1080NT lethal: qHTS for induction of synthetic lethality in tumor cells producing 2HG: qHTS for the HT-1080-NT fibrosarcoma cell line; HT-1080-NT fibrosarcoma viability, CellTiter-Glo ATP luminescence, 48 h; Potency, µM (top dose mostly 46.1 µM), most hits filed as cytotoxic; 360,000 compounds, 1.6% hits;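 note: NT is the 2HG producing partner of a matched IDH1 knockdown line; nearly all actives have a fitted effect of over 55% in size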
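A 48-hour cytotoxicity screen used HT-1080-NT cells plated 2 hours before compound delivery. ATP-based CellTiter-Glo luminescence measured viability, normalized to DMSO and no-cell controls.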
IL-1B inflam inh: qHTS for Inhibitors of Inflammasome Signaling: IL-1-beta AlphaLISA Primary Screen; 360,000 compounds, 4.7% hits; activity change, % at 57.5 µM; THP-1 LPS/ATP IL-1B secretion, AlphaLISA, 16 h; stronger effect = lower value; in the data active = activity change below about -50%; inconclusive = mostly about -30% to -49%
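THP-1 cells pretreated 1 hr with compounds (up to 57.5 uM final), then stimulated with LPS (250 ng/mL final) plus ATP (1.25 mM final); secreted IL-1B measured by AlphaLISA after 16 hr, decreased signal indicating inhibition.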
KB-V1 MDR tox: qHTS assay for MDR1-selective chemotherapeutics: Primary screen using the drug-selected MDR subline cells KB-V1. Potency, µM (titrated, usually from 46.1 µM), hits mostly cytotoxic. AID 1347076, 2019. 400,000 compounds, 3.4% hits. KB-V1 MDR cells viability, CellTiter-Glo, 72 h; note: nearly all actives have a fitted effect of over 60% in size
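Compound-treated KB-V1 multidrug-resistant cells, 72 h, 37 degrees C; viability by CellTiter-Glo. Fitted qHTS curves give the values.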
HT1080 IDH1KD tx: qHTS for induction of synthetic lethality in tumor cells producing 2HG: qHTS for the HT-1080-IDH1KD cell line; HT-1080 IDH1 knockdown viability, ATP luminescence, 48 h; Potency, µM (top dose mostly 46.1 µM), usual class: cytotoxic; 360,000 compounds, 2% hits; AID 686971, 2013
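In this qHTS, HT-1080 cells depleted of IDH1 are exposed for 48 h at 37 °C to compound titrations. Toxicity is scored from CellTiter-Glo luminescence, with DMSO as full viability and medium alone as none.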
Of the large screens only hits and unclear results are named; the others gave an inactive call. This is a sample that favours compounds with a hit; in the whole collection about 8.8% have one here. Unless noted, calls come from the whole dose curve; as a rule, active = well fitted curve in the direction sought with a large enough effect; inconclusive = small, poorly fitted or top-dose-only effect, or another doubt; inactive = no such curve, though single readings can be large; an effect the other way counts as inactive or inconclusive.

CCN(CC)S(=O)(=O)c1ccc2c(c1)nc(CCC(=O)Nc1ccccc1Cc1ccccc1)n2CC	KB-V1 MDR tox 21µM
Brc1ccc(CN2CCN(c3ccccn3)CC2)s1	IL-1B inflam inh -83
COc1ccc(-c2cc(=O)c3cc(OC)ccc3o2)cc1	none
CC1Cc2cc(-c3csc(NC(=O)Cc4ccccc4)n3)ccc2N1S(C)(=O)=O (stereo unspecified)	KB-3-1 tox 20.6µM, HT1080NT lethal inconclusive, IL-1B inflam inh -83.8, KB-V1 MDR tox 3.26µM, HT1080 IDH1KD tx inconclusive
Cc1c(CC(=O)O)c(=O)oc2cc(OCc3ccc(Br)cc3)ccc12	none
CCOC(=O)c1c(C)c(C(=O)Nc2ccc(N(C)C)cc2)c(C)n1CC	KB-3-1 tox 7.31µM, HT1080NT lethal 8.91µM, KB-V1 MDR tox 4.11µM, HT1080 IDH1KD tx 7.08µM
Cc1cccc(C)c1NC(=O)C1C(c2ccc3c(c2)OCO3)=Nc2ccccc2N1C(=O)c1cccc(C(F)(F)F)c1 (stereo unspecified)	KB-3-1 tox inconclusive, IL-1B inflam inh -57.0
CN(C)/C=C(\C#N)C(=O)N/N=C/c1ccccc1	none
COc1ccc(C(C#N)CC(=O)c2ccc(OC)c(OCc3ccccc3)c2)cc1OC (stereo unspecified)	KB-3-1 tox inconclusive, KB-V1 MDR tox inconclusive
O=C(Nc1ccc(N2CCOCC2)c(S(=O)(=O)Nc2ccccc2Cl)c1)c1ccccc1	KB-3-1 tox inconclusive
C=CC[C@H](CC(=O)N(CCO)Cc1ccccc1)C(=O)N[C@H](COC(=O)[C@@H](CC=C)CC(=O)OC(C)(C)C)c1ccccc1	IL-1B inflam inh -64
COc1ccc(CNC(=O)CN2CCN(C(c3ccccc3)c3ccccc3)CC2)cc1	IL-1B inflam inh -64
O=C(Cc1cccs1)N1CCN=C1SCc1cccc(F)c1	none
CN(c1ccc(C(=O)N2CCOCC2)cc1[N+](=O)[O-])C1CCCCC1	KB-V1 MDR tox 23µM
Cc1cccc(Nc2nnc(-c3ccc(N4CCOCC4)c([N+](=O)[O-])c3)c3ccccc23)c1	KB-3-1 tox inconclusive, IL-1B inflam inh -62
CCCC(=O)NC(c1ccc(N(C)C)cc1)c1c(O)ccc2ccccc12 (stereo unspecified)	KB-V1 MDR tox 14.6µM
Cc1ccsc1C(=O)N1CCCC(N(C)Cc2ccccc2)C1 (stereo unspecified)	KB-V1 MDR tox inconclusive
CCN(CC)CCNC(=O)c1cc(Nc2ccc(OC)c(OC)c2)nc2ccccc12	IL-1B inflam inh -58, HT1080 IDH1KD tx inconclusive
Cc1nc(N2CCN(C(=O)c3cccs3)CC2)c2c3c(sc2n1)CCCC3	KB-V1 MDR tox inconclusive, HT1080 IDH1KD tx inconclusive
COc1ccc(CCCNC(=O)C2Cc3c(-c4ccc(NC(C)=O)cc4)ccnc3O2)cc1 (stereo unspecified)	KB-3-1 tox inconclusive, HT1080NT lethal inconclusive, HT1080 IDH1KD tx 16µM
CCOC(=O)c1ccc(NC(=O)Cn2nc3c4ccccc4n(Cc4cccc(F)c4)cc-3c2=O)cc1	none (no result: HT1080NT lethal, IL-1B inflam inh, HT1080 IDH1KD tx)
CC[C@@H](C)[C@@H](CO)NC(=O)[C@H]1O[C@@H](n2cnc3c(N)ncnc32)[C@H](O)[C@@H]1O	none
O=C1CSc2ccc(C(=O)N3CCCCC3)cc2N1	none
CNC(C)C#Cc1c(-c2cc(OC)c(OC)c(OC)c2)noc1C (stereo unspecified)	KB-V1 MDR tox inconclusive
O=C(O)CCc1ccc(-c2ccc(Br)cc2)o1	IL-1B inflam inh -65
Cn1c(=O)c2c(nc(CCC3CCCC3)n2C)n(C)c1=O	none
Cc1cccc(C(c2c(C)nn(-c3ccccc3)c2N)c2c(C)nn(-c3ccccc3)c2N)c1	KB-V1 MDR tox inconclusive
COCCN(C(=O)COC(=O)c1ccc(Br)o1)c1c(N)n(Cc2ccccc2)c(=O)[nH]c1=O	none
O=C1CC(C(=O)N(c2ccc(F)cc2)C(C(=O)NC2CCCC2)c2ccccn2)CS1 (stereo unspecified)	KB-V1 MDR tox 11.6µM
O=C(c1ccccc1)N1CCN(C(=O)C23CC4CC(CC(C4)C2)C3)CC1	none
COc1cccc(NC(=O)c2cn(C3CCCCC3)c(=O)c3c2c2ccccc2n3C)c1	none (no result: HT1080NT lethal, IL-1B inflam inh, HT1080 IDH1KD tx)
Cc1ccc(C(C)C)c(OCC(=O)Nc2ccc(N3CCOCC3)cc2N2CCOCC2)c1	KB-3-1 tox inconclusive
O=C(Nc1ccc2c(c1)OCO2)c1cnn2c(C(F)(F)F)cc(-c3ccco3)nc12	none
COc1cc(C)ccc1OCC(=O)Nc1ccccc1N1CCOCC1	KB-V1 MDR tox 5.8µM
CCCNC(=O)C1(C)CCCN(C(=O)c2ccc(OC(F)F)cc2)C1 (stereo unspecified)	HT1080 IDH1KD tx inconclusive
O=c1cc(O)c2sc(Nc3ccc(Cl)c(F)c3)nc2[nH]1	KB-3-1 tox 13µM
C=CCc1ccccc1OCC(O)CNC1CCCC1 (stereo unspecified)	none
O=C(NCc1ccccc1Cl)c1ccc(CSc2nc3ccncc3[nH]2)cc1	IL-1B inflam inh -76
Cc1cc(Nc2ccc3c(c2)OCCO3)c2ccccc2n1	none
Cc1ccc(OCC(=O)Nc2ccc(N3CCN(C(=O)c4ccco4)CC3)cc2)cc1	IL-1B inflam inh -59, KB-V1 MDR tox inconclusive
O=C(Nc1ccc(F)cc1)C(CCc1ccccc1)N1CCN(c2ccncc2)CC1 (stereo unspecified)	HT1080NT lethal 21µM, HT1080 IDH1KD tx inconclusive
O=C(CCCl)Nc1nnc(SCC(=O)NC2CCCC2)s1	HT1080NT lethal 15µM, IL-1B inflam inh -88, HT1080 IDH1KD tx 29µM
CCC(Sc1nc2ncccc2[nH]1)C(=O)NCCc1ccccc1 (stereo unspecified)	none
C/C(=N\Nc1nc2ccccc2[nH]1)c1ccc2c(c1)OCO2	HT1080NT lethal inconclusive, IL-1B inflam inh -83, KB-V1 MDR tox inconclusive, HT1080 IDH1KD tx inconclusive
CSC1=NC(C)(C)C=C(/C=C/c2ccc(Cl)cc2)N1	HT1080NT lethal 23µM, IL-1B inflam inh -101, KB-V1 MDR tox inconclusive, HT1080 IDH1KD tx inconclusive
CCNC(=O)NC(=O)C(C)OC(=O)c1oc2ccccc2c1CSC1CCCCC1 (stereo unspecified)	KB-V1 MDR tox 13µM
COCc1cc(=O)[nH]c(N2CCN(Cc3ccc4c(c3)OCO4)CC2)n1	none
COC(=O)c1c(NC(=O)COC(=O)CNC(=O)c2cccc(OC(F)F)c2)sc(C)c1C	none
O=C1NC[C@H](Cc2ccccc2)N(C[C@H]2CCCN2C[C@H](Cc2ccccc2)N2C[C@H](Cc3ccccc3)N(CCc3ccccc3)C(=O)C2=O)C1=O	KB-3-1 tox inconclusive, HT1080NT lethal inconclusive, IL-1B inflam inh -77, HT1080 IDH1KD tx inconclusive

High-throughput results deposited in PubChem BioAssay by National Center for Advancing Translational Sciences (NCATS).
